Screens: PubChem BioAssay, several laboratories
Sampled rows, rich in hits. Any-hit rate of the full collection: about 4.7%.
RecA splice inh: Mtb RecA intein splicing inhibition. P9WHJ3. inhibition, % (no concentration beside the values). actives 0.75% (n = 290,000). cell-free RecA intein splicing, fluorescence; in the data active = inhibition above about 30%;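 note: 0% = vehicle wells and 100% = reference inhibitor control wells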
GDH-TPI counter: counter-screen for M. tuberculosis FBA inhibitors: GDH-TPI coupled enzymes; GDH-TPI coupled enzyme counterscreen, NADH absorbance; inhibition, % at 4.8 µM; actives 1.2% (n = 360,000); AID 588335;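 note: 0% = DMSO wells and 100% = wells lacking the enzyme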
SARS 3CLpro inh: SARS-CoV 3CLpro protease inhibition. AID 1706. recombinant SARS-CoV 3CLpro, quenched FRET peptide cleavage. inhibition, % at 6 µM. P0C6X7. actives 0.14% (n = 290,000); in the data active = inhibition above about 12%
Mtb FBA inh: Mtb fructose-bisphosphate aldolase inhibition; P9WQA3; purified M. tuberculosis FBA, fluorescence read-out; inhibition, % at 1 µM; actives 2.3% (n = 360,000); AID 588726; in the data active = inhibition above about 27%;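 note: 0% = vehicle and 100% = reference inhibitor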
Target sequence (P9WQA3 whole entry, looked up): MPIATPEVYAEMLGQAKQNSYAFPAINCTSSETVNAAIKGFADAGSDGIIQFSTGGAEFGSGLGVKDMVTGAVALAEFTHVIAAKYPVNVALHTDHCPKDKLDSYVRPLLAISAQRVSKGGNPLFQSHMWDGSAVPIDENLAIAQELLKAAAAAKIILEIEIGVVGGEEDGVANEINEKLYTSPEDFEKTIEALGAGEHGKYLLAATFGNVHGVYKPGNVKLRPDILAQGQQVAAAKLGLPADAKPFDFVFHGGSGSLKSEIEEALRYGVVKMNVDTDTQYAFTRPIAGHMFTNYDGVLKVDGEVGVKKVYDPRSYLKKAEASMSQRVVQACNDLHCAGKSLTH
DUSP3 inh: blocks human VHR1 dual specificity phosphatase; P51452; recombinant VHR phosphatase, pNPP absorbance; inhibition, % at 13.3 µM; actives 0.52% (n = 290,000); AID 1654; in the data active = inhibition above about 50%
Target sequence (P51452 whole entry, looked up): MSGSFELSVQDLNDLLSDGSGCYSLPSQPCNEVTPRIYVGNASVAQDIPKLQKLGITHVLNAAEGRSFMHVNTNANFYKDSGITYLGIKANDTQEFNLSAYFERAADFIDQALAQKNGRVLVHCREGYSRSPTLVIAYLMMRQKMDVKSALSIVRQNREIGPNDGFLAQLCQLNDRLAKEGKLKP
CCHF vOTU inh-1: CCHFV vOTU protease inhibition. Pep-AMC fluorescence. inhibition, % at 11.5 µM. actives 0.55% (n = 370,000). AID 651958; note: 0% = vehicle wells with enzyme and 100% = no enzyme wells
CCHF vOTU inh-2: CCHFV vOTU protease inhibition, confirmation | shares compounds with CCHF vOTU inh-1 | Recombinant CCHFV vOTU, Pep-AMC fluorescence | inhibition, % at 11.5 µM | actives 17% (n = 1,900) | AID 686976
* = called active by the depositor; . = not tested or not shown. Cut-off read from the data, not from the text of the source, unless noted: active = inhibition above about 30%; inactive = the rest.

SMILES	RecA splice inh	GDH-TPI counter	SARS 3CLpro inh	Mtb FBA inh	DUSP3 inh	CCHF vOTU inh-1	CCHF vOTU inh-2
Fc1cccc(CNCc2ccc3c(c2)OCO3)c1	-2	-1	1	4	14	10	.
CC1=NN(c2nc(-c3ccc(Cl)cc3)cs2)C(=O)C1	26	-2	4	5	10	1	.
CCc1ccc2c(CN3CCN(S(=O)(=O)c4cccs4)CC3)cc(=O)oc2c1	0	6	0	2	38	35*	-6
[C-]#[N+][C@]12C(=O)[C@H](C=C(Cl)[C@@]1(C)C=C)C(C)(C)[C@H]1C(=O)N(C)c3cccc2c31	.	.	.	.	.	7	.
CC(C)CNc1ncnc2c1ncn2[C@H]1CN(Cc2ccco2)C[C@@H](CO)O1	.	-3	.	1	.	8	.
C[C@H](CO)N1C[C@H](C)[C@H](CN(C)S(=O)(=O)c2cccs2)Oc2ncc(Br)cc2C1=O	.	.	.	.	.	-8	.
O=C(N=C1c2ccccc2CN1c1ccccc1)c1cccc([N+](=O)[O-])c1	5	1	4	-2	-8	30*	-12
CCOC(=O)c1cc2c(=O)n3ccccc3nc2n(Cc2ccccc2Cl)c1=N	.	.	.	.	27	.	.
CN(C)c1ccc(N/C=C/C(=O)C(C)(C)C)cc1	4	22	3	-4	15	59*	11
CC(C)CCNC(=O)C1(C)CCN1Cc1ccc2ccccc2c1 (configuration not stated)	.	-8	.	0	.	24	.
CCN(CC)CCCNC(=O)c1cc2cc(Cl)ccc2nc1N	.	.	.	.	.	-51	.
O=C(NC(=S)Nc1ccccc1N1CCCC1)c1ccc(F)cc1	7	11	3	2	-15	32*	33*
O=C(NCc1ccccn1)[C@@H]1CCCN1C(=O)[C@@H]1CCCN1	.	.	.	.	.	-4	.
O=C(/C=C\Nc1ccccc1Br)c1ccc2c(c1)OCO2	-2	9	5	-1	-1	32*	-6
COc1ccc(CCNC(=O)c2cc3c(=O)n4ccccc4nc3n(CCCN3CCOCC3)c2=N)cc1OC	-7	9	0	3	-12	11	.
CN(CC(=O)Nc1ccc(F)cc1)C(=O)COC(=O)c1ccccc1	0	-8	.	1	.	30*	-2
Cc1cn([C@H]2C[C@H](O)[C@@H](/C=C/C(=O)NCc3ccc4c(c3)OCO4)O2)c(=O)[nH]c1=O	.	.	.	-2	.	-5	.
CCCCCC(=O)N1C[C@H](n2cc(COC(=O)c3ccccc3)nn2)[C@@H](O)C[C@@H]1c1ccc(C)cc1	.	5	.	-1	.	35*	4
CCCCCCCCC(=O)NC(NC(=S)N1CCOCC1)C(Cl)(Cl)Cl (configuration not stated)	-2	1	1	-3	18	36*	-6
Cc1ccc(Cn2nnnc2CN2CCC(NC(=O)c3ccc(Br)cc3)CC2)cc1	-1	2	0	2	36	2	.
O=C(NCc1c(Cl)cccc1Cl)c1[nH]c(C(F)(F)F)nc1-c1ccccc1	.	.	.	2	.	0	.
O=C(CCC(=O)N/N=C/c1c[nH]c2ccccc12)NCc1ccccc1	2	13	0	2	-14	-7	.
C=CCCC[C@H]1OC(=O)[C@H](C)NC(=O)[C@H](C(C)C)NC(=O)[C@@H]2CCCN2C(=O)[C@H](Cc2ccccc2)OC(=O)[C@@H](C(C)C)N(C)C(=O)[C@H](C(C)C)NC(=O)C1(C)C	.	.	.	.	.	30*	6
CCC(C(=O)Nc1ccccc1N1CCCC1)c1ccccc1Cl (configuration not stated)	.	.	.	.	.	7	.
COc1ccc(C)cc1NC(=O)/C=C/c1ccc(OC)c(S(=O)(=O)N2CCOCC2)c1	.	21	.	-2	.	-2	.
SMILES	RecA splice inh	GDH-TPI counter	SARS 3CLpro inh	Mtb FBA inh	DUSP3 inh	CCHF vOTU inh-1	CCHF vOTU inh-2
CCCCCCCCN1C(=O)[C@@H](CC(=O)NCCCOCCCC)C[C@@]2(C(=O)OC)C1=C[C@H](C(C)C)O[C@@H]2C1CC1	.	.	.	.	.	35*	37*
CC(CC(=O)N1CCc2ccccc21)n1cccn1 (configuration not stated)	0	-7	0	-4	25	35*	-8
Cc1cc(OCC(=O)NCCN2CCOCC2)cc(C)c1Br	0	1	1	1	-12	13	.
O=C(NC1(O)C(=O)c2ccccc2C1=O)c1ccc(C(F)(F)F)cc1	7	-2	4	3	9	81*	35*
Cc1ccc(NC(=O)COC(=O)C2C3CC4OC(=O)C2C4C3)cc1 (configuration not stated)	-5	-5	-4	0	30	40*	-22
c1coc(-c2nc(-c3ccco3)c(-c3ccco3)nc2-c2ccco2)c1	.	28	-1	32*	51*	35*	-14
COc1cc(NS(=O)(=O)c2ccc(Nc3nc(-c4ccccc4)cs3)cc2)nc(OC)n1	25	14	4	-3	-10	36*	15
O=C(CCN1C(=O)/C(=C\C=C\c2ccccc2)SC1=S)Nc1cccc(C(=O)O)c1	8	4	7	-9	2	33*	5
O=C(Nc1nccs1)c1sc2ccccc2c1Cl	-3	24	-4	2	7	-10	.
CC(C)CCc1noc(CN2CCN(c3ccc(Cl)cn3)CC2)n1	1	6	-1	0	13	-5	.
CCn1nnc2cc(C(=O)Nc3cc(OC)cc(OC)c3)ccc21	2	12	.	-1	.	2	.
O=C(CNC(=O)c1ccccc1)Oc1cccc(Cl)c1	10	-1	.	-1	.	0	.
S=C(Nc1ccc2nsnc2c1)N1CCCCC1	.	14	-7	1	3	96*	-15
CCOCCn1c(=O)c2c(nc3n2CCCN3CCc2ccccc2)n(C)c1=O	0	16	2	5	-3	20	.
NS(=O)(=O)c1ccc(NC(=S)N2CCN(C(=O)C3CCCO3)CC2)cc1 (configuration not stated)	-4	6	-4	-1	1	.	.
O=C(O)Cn1cc(/C=N/NC(=O)c2cc3cc(Br)ccc3o2)c2ccccc21	-2	48*	2	1	-1	31*	-1
O=C1c2ccccc2C(=O)c2c(/C=C/N3CCCCC3)ccnc21	.	2	.	-3	.	30*	52*
O=C(NCCCO)c1ccc2nc(-c3ccco3)c(-c3ccco3)nc2c1	.	13	4	-2	13	40*	55*
O=S(=O)(/N=C(/Nc1ccccc1F)c1ccccc1)c1ccccc1	0	11	-1	-1	12	1	.
CC(C)C(N)c1csc(Nc2ccc(C(=O)c3ccccc3)cc2)n1 (configuration not stated)	.	23	.	1	.	37*	-12
Fc1ccc(-c2nnc(Cc3ccc(Cl)cc3)o2)cc1	3	3	1	1	-20	30*	-15
